The supplement of paper PMC6992640
± gives the standard deviation of the averaged measurements.

How the values were obtained:
Assay in all cases: cell viability (% of vehicle); higher = less cytotoxic
Settings in all cases: 10 µM; 72 h
HCI01 = tested on: HCI01 (cells of a triple-negative basal-like breast cancer xenograft)
HCI03 = tested on: HCI03 (cells of an ER-positive luminal breast cancer xenograft)
HCI09 = tested on: HCI09 (cells of a triple-negative luminal androgen receptor type breast cancer xenograft)
HCI11 = tested on: HCI11 (cells of an ER-positive luminal breast cancer xenograft)
HCI13 = tested on: HCI13 (cells of an ER-positive luminal breast cancer xenograft)
HCI16 = tested on: HCI16 (cells of a triple-negative basal-like breast cancer xenograft)
UCD52 = tested on: UCD52 (cells of a triple-negative basal-like breast cancer xenograft)
WHIM2 = tested on: WHIM2 (cells of a triple-negative basal-like breast cancer xenograft)
WHIM30 = tested on: WHIM30 (cells of a triple-negative basal-like breast cancer xenograft)
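Also: PDX cells carrying CMV promoter-driven luciferase, viability read as total photon flux per second by IVIS imaging following D-luciferin, vehicle control 0.1% DMSO.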

CC(=O)Nc1cc([As](=O)(O)O)ccc1O [Arsonic acid]
cell viability (HCI01): 105 ± 4.4 | cell viability (HCI03): 144 | cell viability (HCI09): 102 ± 22 | cell viability (HCI11): 112 | cell viability (HCI13): 73.2 ± 4.5 | cell viability (HCI16): 105 | cell viability (UCD52): 112 ± 25 | cell viability (WHIM2): 101 ± 23 | cell viability (WHIM30): 132 ± 15

CC(=Cc1csc(C)n1)C1CC2OC2(C)CCCC(C)C(O)C(C)C(=O)C(C)(C)C(O)CC(=O)O1 (configuration not stated) [Epothilone B (EPO906, Patupilone)]
cell viability (HCI01): 154 ± 16 | cell viability (HCI03): 119 | cell viability (HCI09): 91.4 ± 4.8 | cell viability (HCI11): 99.2 | cell viability (HCI13): 111 ± 2.6 | cell viability (UCD52): 78.2 ± 9.1 | cell viability (WHIM2): 75.9 ± 13 | cell viability (WHIM30): 137 ± 13

Cl.NCCc1c[nH]c2ccc(O)cc12 [Serotonin HCl]
cell viability (HCI01): 103 ± 13 | cell viability (HCI03): 132 | cell viability (HCI09): 99.9 ± 4 | cell viability (HCI11): 94.8 | cell viability (HCI13): 57.8 ± 1.6 | cell viability (HCI16): 109 | cell viability (UCD52): 100 ± 9.6 | cell viability (WHIM2): 137 ± 45 | cell viability (WHIM30): 163 ± 26

C#CC1(O)C=CC2C3CCC4=CC(=O)CCC4C3CCC21CC (configuration not stated) [Gestodene]
cell viability (HCI03): 149 | cell viability (HCI09): 97.4 ± 20 | cell viability (HCI11): 122 | cell viability (HCI13): 179 ± 25 | cell viability (HCI16): 184 | cell viability (UCD52): 143.1 ± 1.4 | cell viability (WHIM2): 106 ± 5

O=c1[nH]c2ccccc2n1CCCN1CCC(n2c(=O)[nH]c3cc(Cl)ccc32)CC1 [Domperidone]
cell viability (HCI01): 195 ± 80 | cell viability (HCI03): 103 | cell viability (HCI09): 113 ± 65 | cell viability (HCI11): 84.9 | cell viability (UCD52): 128 ± 5.5 | cell viability (WHIM2): 83.8 ± 4.6 | cell viability (WHIM30): 176 ± 9.8

C[N+]1(C)[C@@H]2C[C@@H](OC(=O)C(CO)c3ccccc3)C[C@H]1[C@@H]1O[C@@H]12.[Br-] (some centres not stated) [Methscopolamine]
cell viability (HCI01): 106 ± 8.5 | cell viability (HCI03): 128 | cell viability (HCI09): 107 ± 9.7 | cell viability (HCI11): 93.2 | cell viability (HCI16): 97.9 | cell viability (UCD52): 80.6 ± 12 | cell viability (WHIM2): 87.7 ± 8 | cell viability (WHIM30): 138.9 ± 0.7

NCC1(CC(=O)O)CCCCC1 [Gabapentin]
cell viability (HCI01): 96.8 ± 7.7 | cell viability (HCI03): 119 | cell viability (HCI09): 97.8 ± 9.5 | cell viability (HCI11): 104 | cell viability (HCI13): 88.1 ± 2.5 | cell viability (HCI16): 76 | cell viability (UCD52): 77.8 ± 0.82 | cell viability (WHIM2): 88.1 ± 8.3 | cell viability (WHIM30): 76.9 ± 11

CCCC1CC(=O)N(C(CC)C(N)=O)C1 (configuration not stated) [Brivaracetam]
cell viability (HCI01): 98 ± 7 | cell viability (HCI03): 163 | cell viability (HCI09): 97.1 ± 1.8 | cell viability (HCI11): 89.3 | cell viability (HCI13): 87.83 ± 0.76 | cell viability (HCI16): 101 | cell viability (UCD52): 106 ± 1.4 | cell viability (WHIM2): 98.2 ± 12 | cell viability (WHIM30): 128 ± 11

Cl.NCC(O)c1ccc(O)cc1 (racemic) [(+,-)-Octopamine HCl]
cell viability (HCI01): 101 ± 10 | cell viability (HCI03): 119 | cell viability (HCI09): 93 ± 10 | cell viability (HCI11): 98.3 | cell viability (HCI16): 120 | cell viability (UCD52): 91.1 ± 16 | cell viability (WHIM2): 87.9 ± 7.5 | cell viability (WHIM30): 149.4 ± 0.28

Br.COC(=O)C1=CCCN(C)C1 [Arecoline hydrobromide]
cell viability (HCI01): 94 ± 16 | cell viability (HCI03): 135 | cell viability (HCI09): 106 ± 21 | cell viability (HCI11): 88.9 | cell viability (HCI13): 103 ± 9.4 | cell viability (HCI16): 121 | cell viability (UCD52): 121 ± 21 | cell viability (WHIM2): 116 ± 1.5 | cell viability (WHIM30): 114 ± 16

CN1C2CCC1CC(OC(=O)C(CO)c1ccccc1)C2.CN1C2CCC1CC(OC(=O)C(CO)c1ccccc1)C2.O.O=S(=O)(O)O (configuration not stated) [Atropine]
cell viability (HCI01): 104 ± 7.5 | cell viability (HCI03): 134 | cell viability (HCI09): 108 ± 16 | cell viability (HCI11): 114 | cell viability (HCI13): 95.4 ± 4.6 | cell viability (HCI16): 101 | cell viability (UCD52): 83.3 ± 5.5 | cell viability (WHIM2): 91.6 ± 19 | cell viability (WHIM30): 98.4 ± 7.8

CN1C2CCC1CC(OC(=O)C(CO)c1ccccc1)C2 (configuration not stated) [Hyoscyamine]
cell viability (HCI01): 135 ± 14 | cell viability (HCI03): 132 | cell viability (HCI09): 109 ± 16 | cell viability (HCI11): 94.3 | cell viability (HCI13): 145 ± 5.8 | cell viability (HCI16): 118 | cell viability (UCD52): 74.2 ± 7.5 | cell viability (WHIM2): 93.8 ± 4 | cell viability (WHIM30): 108 ± 3.8

O=C(OC1C[N+]2(CCCOc3ccccc3)CCC1CC2)C(O)(c1cccs1)c1cccs1.[Br-] (configuration not stated) [Aclidinium Bromide]
cell viability (HCI01): 113 ± 14 | cell viability (HCI03): 131 | cell viability (HCI09): 104 ± 6.3 | cell viability (HCI11): 94.2 | cell viability (HCI13): 185 ± 6.3 | cell viability (HCI16): 93.9 | cell viability (UCD52): 79.7 ± 14 | cell viability (WHIM2): 84.7 ± 7.7 | cell viability (WHIM30): 106 ± 11

C[C@]12CC[C@H]3[C@@H](CC[C@@]45O[C@@H]4C(O)=C(C#N)C[C@]35C)[C@@H]1CC[C@@H]2O [Trilostane]
cell viability (HCI01): 131 ± 24 | cell viability (HCI03): 119 | cell viability (HCI09): 90.1 ± 5.6 | cell viability (HCI11): 114 | cell viability (HCI13): 73.7 ± 19 | cell viability (HCI16): 103 | cell viability (UCD52): 115 ± 8.4 | cell viability (WHIM2): 115 ± 15 | cell viability (WHIM30): 100 ± 15

CNCC(=O)c1ccc(O)c(O)c1.Cl [Adrenalone HCl]
cell viability (HCI01): 111 ± 21 | cell viability (HCI03): 116 | cell viability (HCI09): 104 ± 15 | cell viability (HCI11): 107 | cell viability (HCI13): 88.5 ± 7.3 | cell viability (HCI16): 152 | cell viability (UCD52): 99.9 ± 5.5 | cell viability (WHIM2): 87.8 ± 1.7 | cell viability (WHIM30): 106 ± 7.2

Cl.Cn1c(CCCC(=O)O)nc2cc(N(CCCl)CCCl)ccc21 [Bendamustine HCl]
cell viability (HCI01): 98.2 ± 7.3 | cell viability (HCI03): 93.5 | cell viability (HCI09): 95.2 ± 2.5 | cell viability (HCI11): 83.5 | cell viability (HCI13): 94.9 ± 12 | cell viability (HCI16): 77.4 | cell viability (UCD52): 97.9 ± 1.9 | cell viability (WHIM2): 71.4 ± 9.1 | cell viability (WHIM30): 92.1 ± 14

CC12CC(=CO)C(=O)CC1CCC1C2CCC2(C)C1CCC2(C)O (configuration not stated) [Oxymetholone]
cell viability (HCI01): 114 ± 30 | cell viability (HCI03): 97.8 | cell viability (HCI09): 85 ± 38 | cell viability (HCI11): 86.7 | cell viability (HCI13): 54.8 ± 5.8 | cell viability (HCI16): 124 | cell viability (UCD52): 80.6 ± 3.8 | cell viability (WHIM2): 90.9 ± 26 | cell viability (WHIM30): 135 ± 1.9

CCC[C@H](C)[C@@]1(CC)C(=O)N=C([O-])NC1=O.[Na+] [Pentobarbital sodium salt]
cell viability (HCI01): 86.4 ± 3 | cell viability (HCI03): 105 | cell viability (HCI09): 81.9 ± 8.1 | cell viability (HCI11): 85.2 | cell viability (HCI13): 96.3 ± 17 | cell viability (HCI16): 87 | cell viability (UCD52): 86.6 ± 2.1 | cell viability (WHIM2): 96.2 ± 21 | cell viability (WHIM30): 99.4 ± 11

CCOC(=O)c1cncn1C(C)c1ccccc1.Cl (configuration not stated) [Etomidate hydrochloride]
cell viability (HCI01): 137 ± 30 | cell viability (HCI03): 155 | cell viability (HCI09): 125 ± 37 | cell viability (HCI11): 117 | cell viability (HCI16): 117 | cell viability (UCD52): 97.3 ± 9.7 | cell viability (WHIM2): 145 ± 30 | cell viability (WHIM30): 76.4 ± 5.3

O=c1cccc2n1C[C@@H]1CNC[C@H]2C1 [Cytisine]
cell viability (HCI01): 93.3 ± 12 | cell viability (HCI03): 112 | cell viability (HCI09): 97.8 ± 15 | cell viability (HCI11): 95 | cell viability (HCI13): 106 ± 14 | cell viability (HCI16): 128 | cell viability (UCD52): 90.9 ± 4.7 | cell viability (WHIM2): 87.9 ± 19 | cell viability (WHIM30): 81.4 ± 3.6

CN(C)C1C(=O)C(C(N)=O)=C(O)C2(O)C(=O)C3=C(O)c4c(O)cccc4C(C)(O)C3C(O)C12.O.O (configuration not stated) [Oxytetracycline Dihydrate]
cell viability (HCI01): 81.3 ± 15 | cell viability (HCI03): 129 | cell viability (HCI09): 111 ± 22 | cell viability (HCI11): 83.1 | cell viability (HCI13): 123.2 ± 0.95 | cell viability (HCI16): 116 | cell viability (UCD52): 95.3 ± 1.7 | cell viability (WHIM2): 72.2 ± 15 | cell viability (WHIM30): 123.8 ± 0.32

O=P1(NCCCl)OCCCN1CCCl (configuration not stated) [Ifosfamide]
cell viability (HCI01): 106 ± 14 | cell viability (HCI03): 107 | cell viability (HCI09): 96.28 ± 0.62 | cell viability (HCI11): 84.8 | cell viability (HCI13): 153 ± 11 | cell viability (HCI16): 74.4 | cell viability (UCD52): 104.1 ± 0.65 | cell viability (WHIM2): 95.7 ± 26 | cell viability (WHIM30): 109 ± 2.2

CN1c2ccccc2C(NCCCCCCC(=O)[O-])c2ccc(Cl)cc2S1(=O)=O.[Na+] (configuration not stated) [Tianeptine sodium]
cell viability (HCI01): 132 ± 22 | cell viability (HCI03): 134 | cell viability (HCI09): 95.1 ± 10 | cell viability (HCI11): 122 | cell viability (HCI13): 95.95 ± 0.8 | cell viability (HCI16): 120 | cell viability (UCD52): 122 ± 4.6 | cell viability (WHIM2): 85.3 ± 8 | cell viability (WHIM30): 142.2 ± 0.38

Cn1c(COP(=O)(NCCBr)NCCBr)cnc1[N+](=O)[O-]
cell viability (HCI01): 99.5 ± 14 | cell viability (HCI03): 100 | cell viability (HCI09): 123 ± 33 | cell viability (HCI11): 120 | cell viability (HCI13): 153.9 ± 0.46 | cell viability (HCI16): 44.9 | cell viability (UCD52): 81.4 ± 2.1 | cell viability (WHIM2): 44.6 ± 2.6 | cell viability (WHIM30): 107 ± 2.5

CCNCC.O=C(O)Cc1ccccc1Nc1c(Cl)cccc1Cl [Diclofenac Diethylamine]
cell viability (HCI01): 91.7 ± 19 | cell viability (HCI03): 77.9 | cell viability (HCI09): 88.7 ± 1.8 | cell viability (HCI11): 83.1 | cell viability (HCI13): 70.4 ± 10 | cell viability (HCI16): 113 | cell viability (UCD52): 69 ± 2.6 | cell viability (WHIM2): 108 ± 7.9 | cell viability (WHIM30): 94.02 ± 0.47
